Only some compounds are listed: those with a hit (about 3.2% of all), similar ones and a draw of the others.
TRb SRC2 PPI: inhibitors of human thyroid hormone receptor beta-SRC2 interaction; TRbeta-SRC2 peptide binding, fluorescence polarization; receptor liganded with 1 µM T3; Potency, µM (series often up to 106 µM), for inactives: at the top dose activity change, negative = inhibition, hits mostly inhibitors; P10828; 0.065% of 280,000 active;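 note: plate controls were bound peptide for no effect and peptide without receptor for full effect; nearly all actives have a fitted effect of over 50% in size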
Target sequence (P10828 whole entry, looked up): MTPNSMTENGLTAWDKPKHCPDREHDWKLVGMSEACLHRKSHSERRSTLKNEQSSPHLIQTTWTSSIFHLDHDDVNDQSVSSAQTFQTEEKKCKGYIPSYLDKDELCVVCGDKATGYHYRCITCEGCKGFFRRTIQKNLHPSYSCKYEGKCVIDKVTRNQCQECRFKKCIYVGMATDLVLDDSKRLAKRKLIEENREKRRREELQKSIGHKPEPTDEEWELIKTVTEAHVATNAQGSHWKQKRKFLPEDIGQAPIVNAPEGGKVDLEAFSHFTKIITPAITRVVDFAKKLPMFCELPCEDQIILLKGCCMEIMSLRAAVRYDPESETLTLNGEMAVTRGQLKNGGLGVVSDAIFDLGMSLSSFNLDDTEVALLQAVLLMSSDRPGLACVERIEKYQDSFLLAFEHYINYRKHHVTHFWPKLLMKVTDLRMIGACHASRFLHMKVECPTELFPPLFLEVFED
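A fluorescence polarization screen tested compounds at multiple concentrations against complex formation between 0.6 uM TRb ligand-binding domain and 20 nM Texas Red SRC2 peptide, with 1 uM T3 present; readout after 5 hr.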
Tau fluor counter: counter-screen for tau fibril formation inhibitors; Potency, µM (titrated, usually from 57.7 µM), inactives show at the top dose activity change, negative = decrease; tau K18 P301L Alexa594 fluorescence, heparin fibrillization; 0.93% of 280,000 active; AID 1463; note: nearly all actives have a fitted effect of over 55% in size
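Human tau K18 P301L (15 uM unlabeled, 0.24 uM Alexa 594-labeled) in 100 mM sodium acetate pH 7 with 20 uM heparin, 6 hr at 37 C. ThT 30 uM added, 1 hr ambient; Alexa 594 FP and total fluorescence read at 555/632 nm.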
TR SRC2 fluor cs: alters Texas Red total fluorescence, flagging assay interference. Potency, µM (top dose mostly 106 µM), for the others: at the top dose fluorescence change, negative = quenching. 0.29% of 280,000 active. TRb/SRC2 Texas Red total fluorescence interference; active = well fitted curve in either direction with a large enough effect; inconclusive = small, poorly fitted or top-dose-only effect
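Flags fluorescent or light-absorbing compounds by total fluorescence, S + 2P, at 555 nm excitation and 632 nm emission. Mixture: 20 nM Texas Red SRC2 peptide, 0.6 uM human TRb LBD, 1 uM T3, 5% DMSO; compound exposure 5 h at ambient temperature.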
Tau fibril FP: blocks human tau fibril formation measured by polarization; P10636; K18 P301L tau heparin fibrillization, Alexa594 FP, 6 h; Potency, µM (top dose mostly 57.7 µM), for inactives: at the top dose activity, negative = inhibition, most hits filed as inhibitors; 0.39% of 280,000 active; AID 1468; note: nearly all actives have a fitted effect of over 55% in size
Target sequence (P10636 561-689 P618L limits assumed): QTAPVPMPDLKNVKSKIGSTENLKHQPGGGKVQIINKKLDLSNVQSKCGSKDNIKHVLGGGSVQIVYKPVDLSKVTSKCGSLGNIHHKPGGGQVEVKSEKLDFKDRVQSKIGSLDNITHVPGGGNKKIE
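Human tau K18 […] P301L fragment, 15 uM unlabeled plus 0.24 uM Alexa 594-labeled tau (final), with compound and 20 uM heparin in 100 mM sodium acetate pH 7; 6 hr at 37 C, then Alexa 594 FP read.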
Tau ThT inhib: blocks human tau fibril formation measured by thioflavin T; P10636; recombinant tau K18 P301L (four-repeat tau fragment), heparin-induced fibrillization, ThT fluorescence; Potency, µM (highest dose often 57.4 µM), inactives show top-dose activity, negative = inhibition, actives largely listed as inhibitors; 2.1% of 270,000 active; AID 1460; note: nearly all actives have a fitted effect of over 55% in size
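Aggregation was driven by heparin (20 uM final) acting on recombinant tau […] bearing P301L in 100 mM sodium acetate pH 7; fibrils were detected with Thioflavin T.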
RGS12 GoLoco inh: RGS12 GoLoco-Gai1 interaction inhibition; P63096; Gai1:RGS12 GoLoco peptide FP, rhodamine, 10 min; Potency, µM (titrated, usually from 61.6 µM), for the others: at the top dose activity, negative = inhibition, usual class: inhibitors; 0.44% of 230,000 active; AID 880; active = well fitted inhibition curve with a large enough effect, not every such curve was filed as active; inactive = no such curve, though single readings can be large or run the other way; note: nearly all actives have a fitted effect of over 30% in size
Starred values were filed as active, the others as inactive; ? = inconclusive; . = not tested or not shown; ! = a repeat was not active; [ ] = another dose, or the depositor's remark. Unless noted, calls come from the whole dose curve; as a rule, active = well fitted curve in the direction sought with a large enough effect; inconclusive = small, poorly fitted or top-dose-only effect, or another doubt; inactive = no such curve, though single readings can be large; an effect the other way counts as inactive or inconclusive. Unless noted, % is set by controls: 0 for no effect and ±100 for the full control effect; potency is the fitted concentration of half-maximal effect.

SMILES | TRb SRC2 PPI | Tau fluor counter | TR SRC2 fluor cs | Tau fibril FP | Tau ThT inhib | RGS12 GoLoco inh
COC(=O)c1c(NC(=O)CN2CCC3(O)CCCCC3C2c2ccc(OC)cc2OC)sc(C)c1C (configuration not stated) | ? | 3% | 100µM*[quencher] | 0% | 9% | 107%
CCCCCCCCCCCCCc1ccccc1 | -3%[201 µM] | . | -1%[201 µM] | . | . | .
CNc1ccc(Br)cc(C(=O)/C=C/c2ccc(OC)cc2)c1=O | -5% | ? | -10% | ? | 14µM* | 12%
COc1ccc(Cn2c(SCc3ccc(C(=O)NC4CCCCC4)cc3)nc3ccncc32)cc1 | 1% | -17% | 4% | 7% | 2% | .
O=C(N/N=C/c1c[nH]c2ccc(Br)cc12)c1ccccn1 | -2% | -24% | -6% | 4% | ? | 6%
O=C1/C(=C/c2cccnc2)CC/C1=C\c1cccnc1 | -3% | 0% | -2% | -3% | ? | 5%
COc1ccc(/C=C/C(=O)O)cc1 | 25µM*! | 6% | 45µM*![fluorescent] | 3% | 6% | 10%
Cc1cc(/C=N/Nc2ccc([N+](=O)[O-])cn2)c(C)n1-c1ccccc1 | -8% | ? | -2% | 8% | 3.5µM* | 21%
Cc1[nH]c2ccccc2c1/C=C/C(=O)c1ccccc1 | 4% | 18µM*[quencher] | -4% | 4% | ? | 32%
CCOc1ccc2[nH]c(=O)c(CN(Cc3ccco3)Cc3nnnn3Cc3ccccc3)cc2c1 | 10% | -18% | 3% | -7% | ? | 8%
CCN1C(=O)C(CC(=O)Nc2ccc(F)cc2)N(CCCN2CCN(c3ccc(F)cc3)CC2)C1=S (configuration not stated) | -6% | 13µM*[quencher] | -1% | ? | ? | -8%
CO[C@@H]1/C=C\O[C@]2(C)Oc3c(C)c(O)c4c(O)c(c(CN5CCN(C)CC5)c(O)c4c3C2=O)NC(=O)/C(C)=C\C=C[C@@H](C)[C@@H](O)[C@H](C)[C@@H](O)C(C)[C@H](OC(C)=O)[C@@H]1C (some centres not stated) | . | . | . | . | . | 7%[14.2 µM]
CCOc1ccccc1-n1c(N)c(C(=O)OC)c2nc3ccccc3nc21 | 9% | -3% | -3% | -6% | -2% | .
Clc1ccc2[nH]c3c(c2c1)CCc1cn[nH]c1-3 | 2% | 8.9µM*[quencher] | -2% | -13% | ? | -3%
COc1cccc([C@@H]2Oc3ccc(OC)cc3C(=O)[C@H]2OC(=O)NC2CCCC2)c1 | -1% | -10% | 0% | 1% | -1% | -5%
Cc1cccc(C2=NN(c3ccccc3)[C@H](CO)[C@H]2c2ccc(F)cc2)c1 | 5% | 32µM*[quencher] | 0% | ? | ? | 21%[88.7 µM]
CC1CN(C(=O)CCC(=O)NCc2cccc(Cl)c2)c2ccccc2S1 (configuration not stated) | -13% | ? | 28µM*[quencher] | -6% | -17% | .
O=C(c1ccccc1)c1ccc2nc(-c3ccc(NC(=O)c4ccccc4Br)cc3)[nH]c2c1 | 6% | ? | 1% | ? | ? | 13%
COc1cc(OC)c(NC(=O)N2CC=C(c3c[nH]c4ccccc34)CC2)cc1Cl | 3% | 7.9µM*[quencher] | -2% | ? | ? | .
CC(Oc1ccccc1)C(=O)Nc1ccccc1O (configuration not stated) | -7% | -8% | 0% | 7% | -7% | 4%
COc1ccccc1N1CCN(C(=O)CCS(=O)(=O)c2cc(Br)cc3c2N(C(=O)C2CC2)CC3)CC1 | 5% | -10% | -2% | -5% | -12% | .
CCOC(=O)c1ccccc1NC(=O)NC(C)c1c(-n2cccc2)sc(C)c1C (configuration not stated) | -14% | -7% | 22µM*[quencher] | -9% | -2% | .
CCN(CC)c1ccc(NC(=O)Nc2ccc(C(C)=O)cc2)cc1 | -7% | 14µM*[quencher] | 0% | 8% | ? | -4%
COc1cccc(NC(=O)Cn2c(=O)n(CCc3ccc(OC)c(OC)c3)c(=O)c3ccccc32)c1 | 1% | -17% | -2% | ? | 5% | .
C=C(C)C(=O)OCCC[Si](OC)(OC)OC | 2%[201 µM] | . | 3%[201 µM] | . | . | .
SMILES | TRb SRC2 PPI | Tau fluor counter | TR SRC2 fluor cs | Tau fibril FP | Tau ThT inhib | RGS12 GoLoco inh
CC(=O)Nc1ccc(N=Nc2c(C)[nH]n(C(N)=S)c2=O)cc1 | 1% | -22% | -7% | -7% | 8.9µM* | 5%
CCN(C(=O)COc1cccc2cccnc12)C1CCS(=O)(=O)C1 (configuration not stated) | 4% | -28% | 1% | ? | 25µM* | 4%
CCc1ccc(NS(=O)(=O)c2ccc3[nH]cc(C(=O)NCCc4ccccc4)c(=O)c3c2)cc1 | -4% | 1% | 1% | ? | 8% | .
CN(C)c1ccc(N=Nc2ccccc2C(=O)OCC(=O)N(C)c2ccccc2)cc1 | -16% | 4% | 2% | ? | 1.6µM* | 16%
COc1cc(/C=C/C(=O)c2ccc(O)cc2O)ccc1O | 12% | . | -12% | . | . | .
O=C(Cc1cccs1)Nc1cccc(-c2nc3cc4ccccc4cc3[nH]2)c1 | 8% | 14µM*[quencher] | -2% | 28µM* | ? | 3%
NC(CSS(=O)(=O)O)=N[C@@H]1C[C@H]2CC[C@@H]1C2 | . | . | . | . | . | 3%[14.2 µM]
CCC(=O)N1CCN(c2ccc(NC(=O)c3ccc([N+](=O)[O-])o3)cc2Cl)CC1 | 1% | ? | 2% | 3% | 11µM* | 10%
CCCCCCCCCCC(C)(C)C(=O)Nc1c(OC)cc(OC)cc1OC | 3% | -12% | -6% | 0% | ? | 4%
CCn1c(C)nc2cc(C(=O)N/N=C/c3ccc(O)c(O)c3O)ccc21 | -6% | ? | ? | 7.9µM* | 3.2µM* | 2%
NC(=S)n1[nH]c(-c2ccc([N+](=O)[O-])cc2)c(N=Nc2cccc([N+](=O)[O-])c2)c1=O | 3% | ? | -14% | -10% | 11µM* | 5%
CCN(CC)S(=O)(=O)c1ccc(N=NC2=C(O)CC(C)(C)CC2=O)cc1 | 2% | -5% | 1% | -4% | -3% | 5%
N#CC[N+]1(Cc2ccccn2)CCCC1 | . | . | . | . | . | 7%[14.2 µM]
CCc1cccc(C)c1Nc1c(-c2cccc(O)c2)nc2sccn12 | -12% | 18µM*[quencher] | ? | 15% | ? | .
CC(=O)Nc1ccc(S(=O)(=O)N2CCN(S(=O)(=O)N3CCCCC3)CC2)cc1 | -4% | -3% | 0% | -7% | 6% | 5%
Cc1ccc(NS(=O)(=O)c2ccc3[nH]c4c(c3c2)CCCCC4)cc1 | 1% | 7.9µM*[quencher] | -3% | 2% | 0% | .

Source: PubChem (National Center for Advancing Translational Sciences (NCATS))
